29 compounds from the supplement of paper PMC13380429 can be followed below.

Test [1] deals with Vero E6 infected with SARS-CoV-2. Briefly: morphology score (similarity to uninfected cells); higher = more like uninfected cells. The settings on record: 24 h.
Test [2] shares this test system. Briefly: SARS-CoV-2 infection rate relative to infected DMSO; higher = more infection, active = 60 or less. The settings on record: 24 h.

As to `C[C@H](CCC(=O)O)[C@H]1CC[C@H]2[C@@H]3C[C@H](O)[C@@H]4C[C@H](O)CC[C@]4(C)[C@H]3CC[C@]12C` [Hyodeoxycholic acid (HDCA)] (10 µM), in test [1], the morphology score worked out at 0.109. Besides, in test [2], the SARS-CoV-2 infection rate is 102% (inactive).

Regarding `C[N+]1(C)CCC(OC(=O)C(c2ccccc2)c2ccccc2)CC1` (10 µM), the morphology score in test [1] was found to be 0.103. Further, the SARS-CoV-2 infection rate in test [2] is 114% (inactive).

`COc1ccc(CCN2CCN(CCCc3ccccc3)CC2)cc1OC` [cutamesine] (10 µM) displayed a morphology score in test [1] of -0.0482. Further, in test [2], the SARS-CoV-2 infection rate is 106% (inactive).

The compound `O=S(=O)(O)Oc1ccc(C(c2ccc(OS(=O)(=O)O)cc2)c2ccccn2)cc1` [sodium-picosulfate] (10 µM) displayed a morphology score in test [1] of 0.154. The SARS-CoV-2 infection rate in test [2] was 101% (inactive).

In turn, `Cc1cc(SCc2sc(-c3ccc(C(F)(F)F)c(F)c3)nc2C)ccc1OCC(=O)O` (10 µM) yielded a morphology score in test [1] of 0.143. Besides, in test [2], the SARS-CoV-2 infection rate is 99.5% (inactive).

As for `O=[N+]([O-])c1ccccc1S(=O)(=O)NCC1CCC(CNC[C@H]2CCc3ccccc3C2)CC1` (stereo partly drawn) (0.833333 µM), the morphology score in test [1] was -0.0186. Moreover, in test [2], the SARS-CoV-2 infection rate is 97.5% (inactive).

As for `Cc1c(Cc2ccc3ccccc3n2)c2cc(F)ccc2n1CC(=O)O` (10 µM), the morphology score in test [1] was determined as 0.0108. Also, the SARS-CoV-2 infection rate in test [2] is 102% (inactive).

For `C[C@@H](O[C@H]1OCCN(Cc2n[nH]c(=O)[nH]2)[C@H]1c1ccc(F)cc1)c1cc(C(F)(F)F)cc(C(F)(F)F)c1` [aprepitant] (10 µM), the morphology score in test [1] was determined as 0.0718. Further, the SARS-CoV-2 infection rate in test [2] is 108% (inactive).

Consider `O=C(OC(C(F)(F)F)C(F)(F)F)N1CCC(C(O)(c2ccc3c(c2)OCO3)c2ccc3c(c2)OCO3)CC1` (10 µM), for which, in test [1], the morphology score came to 0.159. In addition, the SARS-CoV-2 infection rate in test [2] was 93.5% (inactive).

`C=CCC1(CC(C)C)C(=O)NC(=O)NC1=O` [butalbital] (10 µM) returned a morphology score in test [1] of -0.0632. In addition, the SARS-CoV-2 infection rate in test [2] is 117% (inactive).

In turn, `C[C@H]1C[C@H]2[C@@H]3CCC4=CC(=O)C=C[C@]4(C)[C@@]3(Cl)[C@@H](O)C[C@]2(C)[C@@]1(O)C(=O)CO` [beclomethasone] (10 µM) had a morphology score in test [1] of 0.101. Also, the SARS-CoV-2 infection rate in test [2] is 89.5% (inactive).

In test [1], `CNS(=O)(=O)Cc1ccc2[nH]cc(CCN(C)C)c2c1` [sumatriptan] (10 µM) returned a morphology score of 0.205. Also, the SARS-CoV-2 infection rate in test [2] was 98% (inactive).

Consider `Cc1ccc2c(Br)cc(Br)c(OC(=O)c3ccccc3)c2n1` [broxaldine] (0.833333 µM), for which the morphology score in test [1] was found to be 0.246. Also, the SARS-CoV-2 infection rate in test [2] was 103% (inactive).

With `Cc1[nH]c2ccc(O)cc2c1CCN` [2-methyl-5-hydroxytryptamine] (10 µM), in test [1], the morphology score turned out to be 0.00237. In addition, the SARS-CoV-2 infection rate in test [2] was 108% (inactive).

Consider `CN1CCN(c2nc(C3=C(c4c[nH]c5ccccc45)C(=O)NC3=O)c3ccccc3n2)CC1` [sotrastaurin] (10 µM), for which the morphology score in test [1] was 0.0619. The SARS-CoV-2 infection rate in test [2] is 119% (inactive).

Turning to `C[N+](C)(C)[C@@H](Cc1c[nH]c(=S)[nH]1)C(=O)O` [L-ergothioneine] (10 µM), the morphology score in test [1] is 0.0598. Moreover, the SARS-CoV-2 infection rate in test [2] is 99% (inactive).

For `O=C1c2c(O)cc(O)cc2O[C@H](c2ccc(O)c(O)c2)[C@H]1O` [taxifolin] (10 µM), in test [1], the morphology score turned out to be 0.187. Further, the SARS-CoV-2 infection rate in test [2] is 99.5% (inactive).

Turning to `N=C(N)N/N=C/c1c(Cl)cccc1Cl` [guanaben-acetate] (10 µM), in test [1], the morphology score is -0.127. For the same compound, the SARS-CoV-2 infection rate in test [2] is 114% (inactive).

`C=C1/C(=C\C=C2/CCC[C@]3(C)[C@@H]([C@H](C)/C=C/[C@H](C)C(C)C)CC[C@@H]23)C[C@@H](O)C[C@@H]1O` [doxercalciferol] (10 µM): in test [1], the morphology score was -0.0772. Besides, in test [2], the SARS-CoV-2 infection rate is 106% (inactive).

Take `COC(=O)[C@@H]1C[C@H](OC(C)=O)C(=O)[C@H]2[C@@]1(C)CC[C@H]1C(=O)O[C@H](c3ccoc3)C[C@]21C` [salvinorin-A] (10 µM): the morphology score in test [1] was determined as 0.127. For the same compound, the SARS-CoV-2 infection rate in test [2] was 100% (inactive).

Compound `CC(C)C(=O)Nc1ncc(-c2cc(C(F)F)nn2-c2c(Cl)cccc2Cl)s1` (10 µM) showed a morphology score in test [1] of -0.133. In addition, the SARS-CoV-2 infection rate in test [2] was 108% (inactive).

Consider `CNC(=S)C1(c2ccccn2)CCCS1` (stereo not drawn) [picartamide] (10 µM), for which, in test [1], the morphology score is -0.0189. The SARS-CoV-2 infection rate in test [2] was 106% (inactive).

As to `Cc1sc(C)c(C(=O)NC2(c3ccc(C(=O)O)cc3)CC2)c1Cc1ccc(C(F)(F)F)cc1` (10 µM), the morphology score in test [1] was 0.187. Also, the SARS-CoV-2 infection rate in test [2] is 108% (inactive).

Consider `O=C(O)c1ccc(-c2c[nH]c3ncc(-c4ccccc4)cc23)cc1C1CCCC1` (10 µM), for which, in test [1], the morphology score was 0.309. Also, the SARS-CoV-2 infection rate in test [2] is 89.5% (inactive).

In turn, `CO[C@H]1CC[C@H](N2C(=O)CNc3ncc(-c4ccc(C(C)(C)O)nc4)nc32)CC1` (0.833333 µM) returned a morphology score in test [1] of 0.21. Moreover, the SARS-CoV-2 infection rate in test [2] is 82.5% (inactive).

In the case of `Cc1cc(C)c2nc(-c3ccccn3)cc(C(=O)Nc3ccc(S(=O)(=O)Nc4onc(C)c4C)cc3)c2c1` (10 µM), the morphology score in test [1] is -0.319. Also, in test [2], the SARS-CoV-2 infection rate is 97% (inactive).

`O=C(O)c1cc(=O)c2ccccc2[nH]1` [kynurenic-acid] (10 µM) returned a morphology score in test [1] of 0.122. For the same compound, the SARS-CoV-2 infection rate in test [2] is 97% (inactive).

The compound `CCOC(=O)Nc1ccc2c(c1)N(C(=O)CN(CC)CC)c1ccccc1CC2` (10 µM) showed a morphology score in test [1] of 0.0358. Also, the SARS-CoV-2 infection rate in test [2] was 101% (inactive).

As to `CCc1ccc2c(-c3cccc(Cl)c3)nc(=O)n(CC)c2n1` (10 µM), the morphology score in test [1] was found to be 0.375. Besides, the SARS-CoV-2 infection rate in test [2] was 100% (inactive).
